# From PubChem
# A selection: hits, their analogues and other compounds. The true share with any hit is near 3.5%.
# GPR151 activ – activates the human receptor GPR151 | activation, % at 11.2 µM | PathHunter beta-arrestin GPR151 cells, luminescence | Q8TDV0 | AID 1508602 | 650,000 compounds, 1% hits; in the data active means activation above about 4.9%
# TEAD-YAP block – TEAD-YAP interaction inhibition. HEK-TIYL cells, TEAD-Gal4/YAP UAS-luciferase luminescence. inhibition, % at 9.12 µM. 640,000 compounds, 1.4% hits. AID 1259422; in the data active means inhibition above about 32%
# FBW7 activator – activators of human E3 ligase FBW7 | AID 1259310 | normalized activity (activation), % at 26.1 µM | AlphaScreen FBW7–phospho-cyclin E peptide binding, activator screen | Q969H0 | 650,000 compounds, 0.13% hits; in the data active means normalized activity above about 1.9%;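 further: purified mutant Fbw7 with reduced substrate affinity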
# Target sequence (Q969H0 whole entry, looked up): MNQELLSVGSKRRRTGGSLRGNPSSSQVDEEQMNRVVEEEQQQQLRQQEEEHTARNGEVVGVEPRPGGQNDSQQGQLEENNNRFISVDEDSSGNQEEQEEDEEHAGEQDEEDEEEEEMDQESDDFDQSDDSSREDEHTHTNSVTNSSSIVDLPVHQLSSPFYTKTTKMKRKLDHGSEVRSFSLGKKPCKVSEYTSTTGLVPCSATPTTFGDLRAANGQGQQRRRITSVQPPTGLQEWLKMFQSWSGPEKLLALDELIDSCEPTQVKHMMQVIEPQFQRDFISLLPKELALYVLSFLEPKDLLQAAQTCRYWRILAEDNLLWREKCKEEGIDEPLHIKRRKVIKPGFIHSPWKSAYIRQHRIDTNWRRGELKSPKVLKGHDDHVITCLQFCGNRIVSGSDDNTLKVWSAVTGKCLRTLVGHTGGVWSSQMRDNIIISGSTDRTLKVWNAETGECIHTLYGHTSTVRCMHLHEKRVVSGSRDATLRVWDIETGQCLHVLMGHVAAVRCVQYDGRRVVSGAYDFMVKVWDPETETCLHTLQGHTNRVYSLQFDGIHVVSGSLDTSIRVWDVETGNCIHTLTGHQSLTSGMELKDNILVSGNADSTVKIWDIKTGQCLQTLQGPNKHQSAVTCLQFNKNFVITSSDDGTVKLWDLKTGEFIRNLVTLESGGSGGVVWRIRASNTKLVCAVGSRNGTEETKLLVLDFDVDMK
# MITF inh – inhibitors of human MITF; AID 1259374; AlphaScreen MITF homodimerization, bead proximity signal; inhibition, % at 2.6 µM; 650,000 compounds, 0.91% hits; in the data active means inhibition above about 50%
# Hits are given with their value; n = inactive.
SMILES,GPR151 activ,TEAD-YAP block,FBW7 activator,MITF inh
COC1CCCN(C(=O)CCC2(Cc3ccc(-c4ccccc4)cc3)CCC(=O)N2)C1 (centres undefined),n,n,n,n
COc1ccc2o/c(=N\c3sc4c(c3C#N)CCCC4)c(C(=O)Nc3ccc(C)cc3)cc2c1,n,n,n,n
COc1ccc(C2C(C#N)=C(N)Oc3cc(C)n(Cc4cccs4)c(=O)c32)cc1 (centres undefined),n,n,n,n
COc1ccccc1NC(=S)N/N=C/c1ccc2c(c1)OCCO2,n,61,n,n
CCOc1ccc(CN2CCCC(C(=O)NN)C2)cc1 (centres undefined),n,n,n,n
Cc1cc2ncn(CCC(=O)NC3CCCC3)c2cc1C,n,n,n,n
Cc1c(C(=O)Nc2cccc(C(F)(F)F)c2)sc2ncn(CC(=O)Nc3cccc(C(F)(F)F)c3)c(=O)c12,n,n,n,n
CCC1=NN2C(=N)/C(=C\c3cccc(OCCOc4cc(C)ccc4C)c3)C(=O)N=C2S1,n,n,n,62.8
N#C/C(=C\c1ccc([N+](=O)[O-])o1)c1nc(-c2ccccc2)cs1,n,n,n,n
CC(Oc1cccc(Cl)c1)C(=O)NCC1CCCO1 (centres undefined),n,n,n,n
CC(=O)N1CCc2cc(Br)cc(S(=O)(=O)Nc3ccc(C)cc3)c21,n,n,n,n
Cc1ccc(S(=O)(=O)Oc2ccccc2/C=N/NC(N)=S)cc1,n,60.5,n,n
COc1cccc(OC)c1OCCN1CCNCC1,n,n,n,n
Nc1ccc(-c2cnn3c(NCc4cccs4)ccnc23)cc1,n,71,n,n
O=C(Nc1cc(C(F)(F)F)ccc1Cl)c1ccc(Cl)c([N+](=O)[O-])c1,n,45,n,n
Cc1ccc(C(=O)Nc2cc3ccccc3oc2=O)cc1,n,86,n,n
Cc1cc(C(=O)NC(CC(C)C)C(=O)O)cc(C)c1[N+](=O)[O-] (centres undefined),n,n,n,n
CC(=O)c1cc2c(cc1NS(=O)(=O)c1ccc(C)cc1)OCCO2,n,37.3,n,n
O=C(NNC(=O)c1cc2cc(Br)ccc2oc1=O)c1ccc(O)cc1O,n,34.1,n,n
NNc1nc(-c2ccc(O)c(O)c2)cs1,n,n,n,103
O=C(O)c1ccc2c(c1)CC(C(=O)Nc1ccc(-c3cn[nH]c3)cc1)CO2 (centres undefined),n,n,n,n
CCCS(=O)(=O)N1CCN(Cc2ccc(OC)cc2)CC1,n,n,n,n
Cc1sc2nc(C)n(Cc3ccc(Cl)cc3)c(=O)c2c1C,n,n,n,n
Cn1c(=O)cc(N2CCN(c3ccc(F)cc3)CC2)[nH]c1=O,n,n,n,n
O=C(Nc1ccc(NC(=O)c2cc(Br)ccc2I)cc1)c1ccc(Cl)cc1Cl,n,n,n,n
SMILES,GPR151 activ,TEAD-YAP block,FBW7 activator,MITF inh
CCOC(=O)c1cccc(NC(=O)COc2ccc(Cl)cc2Cl)c1,n,81,n,n
CC(=O)Nc1nc(C)c(-c2csc(Nc3cccc(Cl)c3C)n2)s1,n,n,n,n
COc1cccc(C(=O)/C=C\Nc2ccc(Br)cc2)c1,n,53.7,n,n
Cc1ccc(OCC(=O)Nc2nccs2)cc1C,n,75,n,n
Cc1ccc(S(=O)(=O)Nc2ccc3c(c2)c2c(n3S(=O)(=O)c3ccc(C)cc3C)CC(C)(C)CC2=O)c(C)c1,n,n,n,n
Cc1cnc(Nc2ccncc2)nc1NCc1ccccc1,n,40,n,n
Cc1ccc(C(=O)Nc2cc3ccccc3oc2=O)cc1C,n,62,n,n
Cc1cnc(Cl)nc1NCCCN1CCCC1=O,n,n,n,n
CC1(c2ccccc2)CC(C)(C)N(C(=O)CSC2=NCCS2)c2ccccc21 (centres undefined),n,n,n,n
COc1nn(C)cc1C(=O)N1CCCC(C(=O)N2CCN(c3cccc(Cl)c3)CC2)C1 (centres undefined),n,41.8,n,n
C/C(=N\Nc1ccc(S(N)(=O)=O)cc1[N+](=O)[O-])c1ccccc1Br,n,n,n,n
COc1cc(NC(=O)CSc2nc(=O)n(CCN(C)C)c3c2CCCC3)cc(OC)c1,n,n,n,n
CCOC(=O)C1CCN(C(=O)c2nn(-c3ccc(OCC)cc3)c(=O)c3ccccc23)CC1,n,n,n,n
CCCOC(=O)CSC1=C(C#N)C(c2ccc(O)cc2)CC(=O)N1 (centres undefined),n,n,n,n
CCOc1ccccc1CNc1ncnc2c1nc1n2CCCCC1,n,41,n,n
COc1ccc(C(=O)NCC(c2cccs2)S(=O)(=O)c2ccccc2)cc1 (centres undefined),n,n,n,n
Cc1ccc(C)c(CSc2nc3ccsc3c(=O)n2NC(=O)COc2ccccc2Br)c1,n,n,n,n
COc1ccc2c(c1)CC(c1nc3c(OC)cc(-c4ncnc5[nH]ccc45)cc3c(=O)[nH]1)CO2 (centres undefined),n,n,n,n
CC(C)(C)C(=O)CSc1nc2ccccc2c(=O)n1CCCN1CCN(c2cccc(Cl)c2)CC1,n,n,n,n
CCOc1ccccc1-c1c2cc(O)c(=O)cc-2oc2cc(O)c(O)cc12,n,n,n,103
O=C1c2ccccc2-c2onc3c(N4CCOCC4)cc(NCCN4CCCC4)c1c23,n,n,n,61
COc1ccc(-c2cncc3ccc(C(=O)N[C@@H](C)c4ccccc4)nc23)cc1,n,50,n,n
O=C(Nc1ccc(Oc2cccnc2)cc1)C1CCN(Cc2cc3ccccc3o2)CC1,n,44,n,n
COc1ccccc1NC(=O)C1OC2OC(C)(C)OC2C2OC(C)(C)OC12 (centres undefined),n,n,n,n
CCNc1nc(Nc2ccc3c(c2)OCO3)c2[nH]cnc2n1,n,n,n,n
SMILES,GPR151 activ,TEAD-YAP block,FBW7 activator,MITF inh
COc1cc(CNCCCN(C)C)ccc1OCc1ccc(F)cc1Cl,n,34.3,n,n
Cn1c(Nc2nc(NCCCN3CCCC3=O)c3ncn(-c4ccccc4)c3n2)nc2ccccc21,n,39,n,n
CC(C)N1C(=O)/C(=C/c2ccc(N(C)C)cc2)SC1=S,n,n,n,n
CCN(CC)c1ccc(Nc2nc(Nc3ccc(N(CC)CC)cc3)nc(Sc3nc4ccccc4s3)n2)cc1,n,n,n,n
Cc1ccc(-c2csc(=S)n2CC(=O)NNC(=O)C2COc3ccccc3O2)cc1 (centres undefined),n,n,n,n
CC(C)N(CCNc1nc(Nc2nc3ccccc3n2C)nc2c1ncn2C(C)C)C(C)C,n,43,n,n
CC1CCCN(c2cc(NCCN(C)CCO)c3c4c(onc24)-c2ccccc2C3=O)C1 (centres undefined),n,38.9,n,61.5
Cc1sc2ncnc(N/N=C/c3ccc([N+](=O)[O-])o3)c2c1C,n,34.6,n,n
C=CCn1cc(C(=O)NC2CCCCC2)c(=O)c2cc(S(=O)(=O)N(CC)CC)ccc21,n,n,n,n
COc1cccc(NC(=S)N/N=C/c2ccc(O)cc2)c1,n,60,n,n
N#CC(C#N)=NNc1ccc(SC(F)F)cc1,n,73.6,n,n
